The values that follow come from a collection of fitness landscapes (doi:10.1126/science.1257360).

Whole data set: some 140,000 sequences, median “enrichment ratio after two sorts for PhoP signalling” near 0, cut for the highest 2% near 11. Many of the other results were omitted from the sample, so the highest values are more common in it than they were.

To fix the notation:
B1: PhoQ; a variant is named by its letters at X, in order, P23837 (parent)
chain: MKKLLRLFFPLSLRVRFLLATAAVVLVLSLAYGMVALIGYSVSFDKTTFRLLRGESNLFYTLAKWENNKLHVELPENIDKQSPTMTLIYDENGQLLWAQRDVPWLMKMIQPDWLKSNGFHEIEADVNDTSLLLSGDHSIQQQLQEVREDDDDAEMTHSVAVNVYPATSRMPKLTIVVVDTIPVELKSSYMVWSWFIYVLSANLLLVIPLLWVAAWWSLRPIEALAKEVRELEEHNRELLNPATTRELTSLVRNLNRLLKSERERYDKYRTTLTDLTHSLKTPLXXLQXXLRSLRSEKMSVSDAEPVMLEQISRISQQIGYYLHRASMRGGTLLSRELHPVAPLLDNLTSALNKVYQRKGVNISLDISPEISFVGEQNDFVEVMGNVLDNACKYCLEFVEISARQTDEHLYIVVEDDGPGIPLSKREVIFDRGQRVDTLRPGQGVGLAVAREITEQYEGKIVAGESMLGGARMEVIFGRQHSAPKDE

The variants in the experiment derive from B1. As to the kind of experiment: enrichment ratio after two sorts for PhoP signalling (ratio (wild type AVST 3.29)); higher = more functional. The note with it: with PhoP (E. coli).
For QAIA, the enrichment ratio is no more than 0.25. Regarding SRGI, the enrichment ratio was no more than 0.25. To SNFP belongs no more than 0.25; to KYGI, no more than 0.25; to SNGI, 12.1.

Regarding STGI, the enrichment ratio was 4.79.

With SCGI, the enrichment ratio was determined as 12.6. For FMGW, the enrichment ratio is no more than 0.25. To HQYK belongs no more than 0.25; to SCLT, 13.3. The result for SCIT reads 1.21. In the case of SCLA, the enrichment ratio was determined as 11.8. The result for SCDT reads no more than 0.25; that for SCLN, 11.7; that for SWLN, no more than 0.25. The result for SCNT reads no more than 0.25; that for SCLS, 9.62.

Turning to SCVT, the enrichment ratio was determined as 1.01.

For SCVN, the enrichment ratio came out at 11.1. The result for SCAT reads 16.1; that for SCVA, 4.93; that for PRNP, no more than 0.25.

As for AWLY, the enrichment ratio is no more than 0.25. To SHFY belongs no more than 0.25; to VDWL, no more than 0.25. As for MMEY, the enrichment ratio is no more than 0.25. Consider TQQK, for which the enrichment ratio is no more than 0.25. To EQTE belongs no more than 0.25; to TQTE, 26.4. To SQTE belongs 26.5; to FQTE, no more than 0.25; to KSTE, no more than 0.25. To YTEA belongs no more than 0.25; to PPGL, no more than 0.25. Regarding YALC, the enrichment ratio was found to be 3.77. On to AALC, for which the enrichment ratio amounted to 13.9. For VGLC, the enrichment ratio stood at 16.6. The result for NALC reads no more than 0.25. The result for GGLC reads 4.03. The result for VYLC reads no more than 0.25; that for TGLC, 10.

Regarding VFLC, the enrichment ratio is no more than 0.25. In the case of AGLC, the enrichment ratio was determined as 12.4. To NNPM belongs no more than 0.25. The result for QKWG reads no more than 0.25; that for ASFD, no more than 0.25; that for KIHF, no more than 0.25. As to NGVA, the enrichment ratio was no more than 0.25. Turning to KLRA, the enrichment ratio was no more than 0.25. Consider MMAC, for which the enrichment ratio is 3.29.

STAC: the enrichment ratio was determined as 4.33. To SEAC belongs 19.8; to MEAC, 37.3. Consider YWAC, for which the enrichment ratio was no more than 0.25.

Take MKAC: the enrichment ratio was no more than 0.25.

Turning to QEAC, the enrichment ratio worked out at 16. To QKAC belongs no more than 0.25; to SLAC, 2.46. The result for DMAC reads no more than 0.25.

As to SFAC, the enrichment ratio was no more than 0.25.

Regarding NEAC, the enrichment ratio was found to be 15.1. NIYV: the enrichment ratio was no more than 0.25. To IRLQ belongs no more than 0.25; to HPHQ, no more than 0.25; to QISV, no more than 0.25. For the variant SDLF, the enrichment ratio was no more than 0.25. As to TCEE, the enrichment ratio was no more than 0.25. To MKWH belongs no more than 0.25. For the variant QAWW, the enrichment ratio was no more than 0.25. Consider QCDG, for which the enrichment ratio was no more than 0.25.

Take YQQR: the enrichment ratio was no more than 0.25. With VEAC, the enrichment ratio was found to be 0.99. To FSAC belongs no more than 0.25; to KAAC, no more than 0.25; to NQAC, no more than 0.25. As to TEAC, the enrichment ratio is 25.6. The result for SSAC reads 11.3. Consider KSAC, for which the enrichment ratio was no more than 0.25. To SQAC belongs 13.4; to EQAC, no more than 0.25. Turning to PWYS, the enrichment ratio was no more than 0.25. To WGDA belongs no more than 0.25; to NQIK, no more than 0.25; to RNSM, no more than 0.25. To LAQF belongs no more than 0.25. Turning to TQHF, the enrichment ratio turned out to be 16.2.

For TQMS, the enrichment ratio was determined as 4.53. The result for DWSM reads no more than 0.25; that for TQHI, 3.97; that for TQSF, 7.45. The result for TQQF reads 33.4; that for TQHQ, 13.8; that for TQTD, no more than 0.25. For the variant TQSM, the enrichment ratio was found to be 23.3. To TQHP belongs no more than 0.25; to NYQY, no more than 0.25.

Take NTGP: the enrichment ratio was no more than 0.25. Turning to YRMS, the enrichment ratio is no more than 0.25. Turning to FSKE, the enrichment ratio was no more than 0.25.

With MTHL, the enrichment ratio is 7.87. To PNLT belongs no more than 0.25; to TPTL, no more than 0.25. To SMDI belongs no more than 0.25; to REVG, no more than 0.25. For the variant WQFM, the enrichment ratio is no more than 0.25. To PAAY belongs no more than 0.25; to ENTT, no more than 0.25. The result for GKMH reads no more than 0.25; that for KCNH, no more than 0.25; that for LNPK, no more than 0.25. For the variant DPCV, the enrichment ratio was no more than 0.25. Consider DECI, for which the enrichment ratio was no more than 0.25. Take MERM: the enrichment ratio is no more than 0.25.

Consider MELA, for which the enrichment ratio was no more than 0.25. To MEWI belongs 24. Take DECV: the enrichment ratio is 25.8. With MEGM, the enrichment ratio was no more than 0.25. In the case of MELS, the enrichment ratio is 9.24. In the case of MECK, the enrichment ratio is 27.3. With MKCS, the enrichment ratio is no more than 0.25.

Take NECS: the enrichment ratio was no more than 0.25. In the case of MECS, the enrichment ratio worked out at 11.2. Regarding VHCY, the enrichment ratio was no more than 0.25. The result for MPCS reads no more than 0.25; that for PKNK, no more than 0.25. For PCQL, the enrichment ratio is no more than 0.25.

For the variant ICAL, the enrichment ratio was 0.516. To STWD belongs no more than 0.25. Regarding TWLL, the enrichment ratio was no more than 0.25. As to FYED, the enrichment ratio is no more than 0.25.

Take FVPW: the enrichment ratio is no more than 0.25.

With NCRM, the enrichment ratio was no more than 0.25. Consider MECV, for which the enrichment ratio was found to be 18.2. MECI: the enrichment ratio amounted to 12.8.

MECA: the enrichment ratio worked out at 3. To MMCV belongs 4.31; to NECV, no more than 0.25. With MEGD, the enrichment ratio is no more than 0.25. To DNCI belongs no more than 0.25; to VVVI, no more than 0.25.

In the case of MDLY, the enrichment ratio was no more than 0.25. Turning to TMFE, the enrichment ratio is no more than 0.25. To MWWC belongs no more than 0.25; to SMAS, 11.6; to SMAN, 6.01.

For SMGY, the enrichment ratio turned out to be 7.3. As to SMAT, the enrichment ratio is 7.92. Turning to SMGD, the enrichment ratio was found to be 1.08.

Take SMYI: the enrichment ratio was no more than 0.25. To SMTG belongs 5.2; to SMAI, 13.5; to SMAY, 25.3. Turning to SMVG, the enrichment ratio was 8.8. Consider SMRY, for which the enrichment ratio was no more than 0.25. On to SMAG, for which the enrichment ratio worked out at 11.3.
